Test results published in PubChem BioAssay (NCATS).
Inconclusive results are not listed. Calls of active or inactive are those of the source. Calls follow the shape of the dose curve; as a rule, active = well fitted curve in the direction sought with a large enough effect; inconclusive = small, poorly fitted or top-dose-only effect, or another doubt; inactive = no such curve, though single readings can be large; an effect the other way counts as inactive or inconclusive.

Legend:
[1] = qHTS of pediatric cancer cell lines to identify multiple opportunities for drug repurposing: Primary screen for SJ-GBM2 cells (AID 1347091)
How it was run: (§1)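 Cell viability, CellTiter-Glo luminescence; 500-1,000 cells/well, 8- or 11-point titration, 48 h compound exposure at 37 degrees C, 5% CO2. Controls: DMSO neutral, bortezomib 2.3 µM final as positive.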

[2] = qHTS of pediatric cancer cell lines to identify multiple opportunities for drug repurposing: Primary screen for A673 cells (AID 1347092); also: nearly all actives have a fitted effect of over 45% in size
How it was run: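 Titration-based qHTS on A673 cells: MIPE compounds spanned 11 points (0.78 nM to 46 µM final), NPC compounds 8 points (0.59 nM to 46 µM final). Viability after 48 h was measured by ATP luminescence.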

[3] = qHTS of pediatric cancer cell lines to identify multiple opportunities for drug repurposing: Primary screen for SK-N-MC cells (AID 1347093)
How it was run: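 Metabolically active cells were quantified by ATP-dependent luminescence (CellTiter-Glo, 15 min at room temperature) following 48 h treatment. Cells had been plated at 500-1,000 per well and settled for 5 h beforehand.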

[4] = qHTS of pediatric cancer cell lines to identify multiple opportunities for drug repurposing: Primary screen for BT-37 cells (AID 1347094)
How it was run: (§2)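 Cells seeded at 500-1,000 cells/well in growth media, rested 5 hours at 37 degrees C, 5% CO2, then dosed; MIPE compounds at 11-point (from 0.78 nM) and NPC at 8-point (from 0.59 nM) final concentrations. Viability by CellTiter-Glo luminescence after 48 hours.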

[5] = qHTS of pediatric cancer cell lines to identify multiple opportunities for drug repurposing: Primary screen for U-2 OS cells (AID 1347096); also: nearly all actives have a fitted effect of over 50% in size
How it was run: (§3)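 Cells (500-1,000/well) rested 5 h, then received compounds for 48 h; metabolically active cells were measured by CellTiter-Glo luminescence. Final concentrations spanned up to 46 µM (MIPE, 11-point) or 0.59 nM-46 µM (NPC, 8-point) in primary screens, 11-point in follow-ups.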

[6] = qHTS of pediatric cancer cell lines to identify multiple opportunities for drug repurposing: Primary screen for Saos-2 cells (AID 1347097); also: nearly all actives have a fitted effect of over 40% in size
How it was run: as §2

[7] = qHTS of pediatric cancer cell lines to identify multiple opportunities for drug repurposing: Primary screen for SK-N-SH cells (AID 1347098); also: nearly all actives have a fitted effect of over 65% in size
How it was run: as §3

[8] = qHTS of pediatric cancer cell lines to identify multiple opportunities for drug repurposing: Primary screen for DAOY cells (AID 1347090); also: nearly all actives have a fitted effect of over 55% in size
How it was run: as §1

[9] = qHTS of pediatric cancer cell lines to identify multiple opportunities for drug repurposing: Primary screen for NB-EBc1 cells (AID 1347095)
How it was run: as §2
Potency is read from the fitted curve at half-maximal effect.

Compound	Potency [1]	Potency [2]	Potency [3]	Potency [4]	Potency [5]	Potency [6]	Potency [7]	Potency [8]	Potency [9]
O=c1[nH]nc(OCCCc2ccc(Cl)cc2)c(NCc2cccnc2)c1Br	23.5 µM (active)	9.35 µM (active)	10.5 µM (active)	21.7 µM (active)	23.5 µM (active)	26.4 µM (active)	inactive		
O=C(CO)N1CCC(c2[nH]nc(-c3ccc(Cl)cc3)c2-c2ccncn2)CC1		inactive	inactive		inactive		inactive	inactive	inactive
COC1CCC(C(=O)c2ccc3nc4c(cc3c2)CCCO4)CC1 (stereo not given)		23.5 µM (active)			inactive			inactive	
CC[C@@H]([C@H](C)O)n1ncn(-c2ccc(N3CCN(c4ccc(OCC5CO[C@@](Cn6cncn6)(c6ccc(F)cc6F)C5)cc4)CC3)cc2)c1=O (stereo not given in full)	18.7 µM (active)	18.7 µM (active)	16.6 µM (active)		inactive	26.4 µM (active)	inactive		20.9 µM (active)
NC1(C(=O)N[C@@H](CCO)c2ccc(Cl)cc2)CCN(c2ncnc3[nH]ccc23)CC1		18.7 µM (active)	0.372 µM (active)			5.9 µM (active)	30.4 µM (active)	14.8 µM (active)	
CNC(=O)c1c(-c2ccc(F)cc2)oc2cc(N(CCO)S(C)(=O)=O)c(C3CC3)cc12		23.5 µM (active)				16.6 µM (active)	30.4 µM (active)	23.5 µM (active)	
C[C@]12C=CC(=O)C=C1CC[C@@H]1[C@@H]2[C@@H](O)C[C@@]2(C)[C@@H]1CC[C@]2(O)C(=O)CO			29.6 µM (active)		inactive	inactive		inactive	14.8 µM (active)
CC(C)n1c(C=C[C@H](O)C[C@H](O)CC(=O)O)c(-c2ccc(F)cc2)c2ccccc21	9.35 µM (active)		11.8 µM (active)	19.3 µM (active)	14.8 µM (active)	1.87 µM (active)	6.81 µM (active)	1.87 µM (active)	
CC1(C)[C@H]2CC[C@]3(C)[C@@H](C(=O)C=C4[C@@H]5C[C@@](C)(C(=O)O)CC[C@]5(C)CC[C@]43C)[C@@]2(C)CC[C@@H]1O			inactive	inactive	inactive	inactive	inactive	inactive	
C=CC(=O)Nc1cccc(Sc2nc(Nc3ccc(N4CCN(C)CC4)cc3)ncc2Cl)c1		1.48 µM (active)	2.64 µM (active)				27.1 µM (active)	2.35 µM (active)	9.35 µM (active)
COc1nc(C)cnc1NS(=O)(=O)c1cccnc1-c1ccc(-c2nnco2)cc1	inactive	inactive	inactive	inactive	inactive	inactive			inactive
CO[C@@H]1C(N(C)C(=O)c2ccccc2)C[C@H]2O[C@]1(C)n1c3ccccc3c3c4c(c5c6ccccc6n2c5c31)C(=O)NC4=O (stereo not given in full)	2.35 µM (active)	2.96 µM (active)	1.32 µM (active)	inactive			6.07 µM (active)		
CCc1cccc(CC)c1NC(=O)N1Cc2[nH]nc(NC(=O)c3ccc(N4CCN(C)CC4)cc3)c2C1			0.833 µM (active)	inactive		1.18 µM (active)	6.07 µM (active)		inactive
CC(O)=C(C#N)C(=O)Nc1ccc(C(F)(F)F)cc1		18.7 µM (active)	4.69 µM (active)		inactive				4.18 µM (active)
CC(=O)OCC(=O)[C@@]12OC(C)(C)O[C@H]1C[C@H]1[C@@H]3C[C@H](F)C4=CC(=O)C=C[C@]4(C)[C@@]3(F)[C@@H](O)C[C@@]12C	inactive	inactive		inactive	inactive		inactive		inactive
O=S(=O)(NCCNCC=Cc1ccc(Br)cc1)c1cccc2cnccc12	11.8 µM (active)	11.8 µM (active)				16.6 µM (active)	19.2 µM (active)		16.6 µM (active)
CN1CCC[C@H]1CCO[C@](C)(c1ccccc1)c1ccc(Cl)cc1	inactive		20.9 µM (active)	inactive	inactive		30.4 µM (active)		
CN(C)N=Nc1nc[nH]c1C(N)=O		inactive	2.64 µM (active)		inactive	inactive	inactive		inactive
CC(=O)NCCC(=O)N[C@@H](CCC(N)=O)C(=O)N[C@@H](CO)C(=O)N[C@@H](CCC(N)=O)C(=O)N[C@@H](CCC(N)=O)C(=O)N[C@H](C(=O)N[C@@H](Cc1ccccc1)C(=O)N[C@]1(C)CCCCCCC=CCCC[C@@](C)(C(=O)N[C@@H](CCC(N)=O)C(=O)N[C@@H](CC(N)=O)C(N)=O)NC(=O)[C@H](CC(C)C)NC(=O)[C@H](CC(C)C)NC(=O)[C@@H](CCCNC(=N)N)NC(=O)[C@H](Cc2c[nH]c3ccccc23)NC(=O)[C@H](CC(C)C)NC(=O)[C@H](CC(N)=O)NC1=O)[C@H](C)O	inactive		inactive		inactive	inactive	inactive		inactive
CCc1cc(-c2n[nH]c(C)c2-c2ccc3c(c2)OCCO3)c(O)cc1O	6.62 µM (active)		10.5 µM (active)		11.8 µM (active)	14.8 µM (active)	9.61 µM (active)		4.69 µM (active)
CN1[C@H]2CC[C@H]1CC(OC(=O)c1c[nH]c3ccccc13)C2 (stereo not given in full)	inactive	inactive		inactive	inactive		24.1 µM (active)		inactive
O=C(CCCN1CCN(c2ccc(F)cc2)CC1)NC1c2ccccc2CSc2ccccc21 (stereo not given)		11.8 µM (active)	20.9 µM (active)						
c1ccc(-c2oc3ncnc(NC[C@@H]4CCCO4)c3c2-c2ccccc2)cc1		23.5 µM (active)			inactive	29.6 µM (active)	24.1 µM (active)		
C[C@@H](O)[C@H]1C(=O)N2C(C(=O)OCOC(=O)C(C)(C)C)=C(SC3CN(C4=NCCS4)C3)[C@H](C)[C@H]12	inactive		inactive	inactive	inactive	inactive	inactive		
Cc1c(C(=O)Nc2ccc(N3C[C@@H](C)O[C@@H](C)C3)nc2)cccc1-c1ccc(OC(F)(F)F)cc1		7.43 µM (active)	16.6 µM (active)			18.7 µM (active)	3.41 µM (active)		

Compound	Potency [1]	Potency [2]	Potency [3]	Potency [4]	Potency [5]	Potency [6]	Potency [7]	Potency [8]	Potency [9]
C[C@H]1[C@H](O)O[C@@H]2O[C@@]3(C)CC[C@@H]4[C@H](C)CC[C@@H]1[C@@]24OO3			1.05 µM (active)	3.85 µM (active)		2.96 µM (active)			3.72 µM (active)
CC1=C[C@@H]2[C@@H]([C@@H](O)C[C@@]3(C)[C@H]2C[C@@H](C)[C@]3(O)C(=O)CO)[C@@]2(C)Cc3cnn(-c4ccccc4)c3C=C12	20.9 µM (active)	18.7 µM (active)			inactive	29.6 µM (active)			
CCNC(=O)[C@H]1O[C@@H](n2cnc3c(N)nc(NCCc4ccc(CCC(=O)O)cc4)nc32)[C@H](O)[C@H]1O		inactive	inactive	inactive	inactive		inactive		inactive
CCCCC(C=O)NC(=O)C(CC(C)C)NC(=O)OCc1ccccc1 (stereo not given)	inactive				inactive	inactive			inactive
CN1CCN(c2ncc(-c3cc(Cl)cc(Cl)c3Cl)c(N)n2)CC1		2.35 µM (active)	10.5 µM (active)	3.06 µM (active)	inactive		21.5 µM (active)		
CC(C)Oc1cc(Nc2nc(N[C@@H](C)c3ccc(F)cn3)ncc2Cl)[nH]n1	16.6 µM (active)		4.69 µM (active)	27.3 µM (active)	23.5 µM (active)	5.26 µM (active)	13.6 µM (active)		3.32 µM (active)
COc1ccc2nc3cc(Cl)ccc3c(Nc3cc(CN4CCCC4)c(O)c(CN4CCCC4)c3)c2n1					inactive	inactive			
Cc1csc(-c2nnc(Nc3ccc(Oc4ncccc4-c4ccnc(N)n4)cc3)c3ccccc23)c1	0.003 µM (active)	14.8 µM (active)	0.0037 µM (active)		inactive				
C=C1[C@H](n2cnc3c(=O)[nH]c(N)nc32)C[C@H](O)[C@H]1CO	0.0235 µM (active)		0.0187 µM (active)	21.7 µM (active)	inactive		inactive		2.09 µM (active)
COc1ccc(-c2nc3ccc(C4=NNC(=O)CC4C)cc3[nH]2)cc1 (stereo not given)			21.1 µM (active)		inactive		15.4 µM (active)		11.9 µM (active)
CCn1c(-c2nonc2N)nc2cncc(CNC3CCNCC3)c21		14.8 µM (active)	inactive	inactive	inactive	11.8 µM (active)	24.1 µM (active)		
O=C(O)c1ccc(O)c2ncc(N3CCOCC3)cc12			18.7 µM (active)			23.5 µM (active)	30.4 µM (active)		20.9 µM (active)
O=c1[nH]c(=O)n([C@H]2C[C@@H](O)[C@@H](CO)O2)cc1C(F)(F)F		3.72 µM (active)	3.72 µM (active)	3.06 µM (active)	inactive	inactive	inactive		18.7 µM (active)
C[C@@]1(C(=O)Nc2ccc(F)nc2)CCCN1c1nc(Nc2cc(C3CC3)[nH]n2)c2cccn2n1	0.187 µM (active)	0.0935 µM (active)	0.001 µM (active)		inactive	1.05 µM (active)	1.92 µM (active)		0.0264 µM (active)
Cc1[nH]c(C=C2C(=O)Nc3ccc(S(=O)(=O)N(C)c4cccc(Cl)c4)cc32)c(C)c1C(=O)N1CCN(C)CC1		23.5 µM (active)	11.8 µM (active)	24.3 µM (active)	18.7 µM (active)	18.7 µM (active)	30.4 µM (active)		
COc1cc2nc(-c3cc(F)ccc3O)nc(N[C@@H]3CNC[C@@H]3C(C)(C)O)c2cc1OC	23.5 µM (active)	7.43 µM (active)		27.3 µM (active)		9.35 µM (active)	30.4 µM (active)		
CCCCCOC(=O)Nc1nc(=O)n([C@@H]2O[C@H](C)[C@@H](O)C2O)cc1F (stereo not given in full)	inactive	inactive		inactive	inactive		inactive		
CN(C(Cc1ccc(OS(=O)(=O)c2cccc3cnccc23)cc1)C(=O)N1CCN(c2ccccc2)CC1)S(=O)(=O)c1cccc2cnccc12 (stereo not given)		18.7 µM (active)	0.418 µM (active)	inactive					
O=C(Nc1ccccc1)Nc1ccc(-c2ccc(C(=O)[C@H]3CCC[C@H]3C(=O)O)cc2)cc1			1.87 µM (active)		inactive	inactive			inactive
COc1cc(CNC(=O)CCCCC=CC(C)C)ccc1O	inactive		inactive	inactive	inactive	inactive			inactive
Cc1ccccc1C(=O)c1ccc(Nc2ccc(Br)cc2N)cc1Cl	23.5 µM (active)	18.7 µM (active)	16.6 µM (active)			18.7 µM (active)	inactive		
Cc1ccc(C2=Nc3ccc(Cl)cc3OC2)cc1		18.7 µM (active)			inactive		2.15 µM (active)		
COc1cc2nccc(Oc3ccc(NC(=O)Nc4ccc(F)cc4F)c(F)c3)c2cc1OC	2.96 µM (active)		3.72 µM (active)	inactive	inactive		inactive		2.35 µM (active)
CCN1CCC(n2cc(CNc3cc(Cl)c4ncc(C#N)c(Nc5ccc(F)c(Cl)c5)c4c3)nn2)CC1	18.7 µM (active)			24.3 µM (active)	inactive	14.8 µM (active)			23.5 µM (active)
